This passage reports PBM binding z-score results from the supplement of paper PMC6555819.

This assay has as its system VDR:RXRa (NR concentration 270 nM, RXRa partner concentration 90 nM). Briefly: PBM binding z-score (relative to random genomic background probes); higher = stronger binding; sequences stand for … in GC…GCGATTGACAGCGTAGAATGAAGG
The procedure: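 Protein-binding microarray (Agilent 4x180K custom design, double-stranded 60-nt probes: 5' GC cap, 34-nt variable region, 24-nt constant primer region; full probe sequence given). Purified or IVT nuclear receptor:RXRα heterodimers (3:1 NR:RXRα, mostly 270:90 nM) or homodimers were incubated for 1 h in PBS with 2% milk and no ligand, then detected with Alexa488 antibodies. Fluorescence from o1-orientation probes (~5 replicates averaged) was converted to z-scores against 500 random hg19 background probes. Variable regions are seed direct-repeat (DR0–DR5) sites, all their single-nucleotide variants and half-site ablations.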
As for CTACCAAAGTGAACAAGGTCGTTGATTACTATTC, the PBM binding z-score was 3.07.
The value for CCTACTGGGCCATCAGGTCATTGGTATCAACGTT was 2.04.
As for ATCTCTACGTAAAGATAGTTCAGTGAATGCAAAT, the PBM binding z-score was found to be 0.567.
To TCTCGGAGGACACGAATGGTCAGAGCTCGACATC belongs -0.0797; to TTACCAAGGTGAATGGTCGTTGATGCACGCCTTG, -0.0229; to ATCTCTAGGTAAAAGTTCGGTGAATCCCGAGGAT, 0.449.
Sequence TCATATAGGTAAAGCTGAAAGTCGAACGATATGA came in with a PBM binding z-score of 0.186.
To CCTTCTGGGCCACGAAAGGTCATTGATTCAGTGA belongs 4.28; to CAGTCTAGGTCAGGGCCAGTATAGGAGGAACGTT, 0.403.
To TTACCAAGGTGAGCTGAGGTCGTTAATCCAACTC belongs 3.68.
To CCGGACAGGTGAAAGGTAACTCAGTCTGGTACGC belongs 0.694; to CCTAGTTGGTCAAGGACACACACGCTATAGGTAC, 0.744.
On to ACAGATAGGTGAGTGAAGGTAACTCAGCTGGACG, for which the PBM binding z-score is -0.335.
The value for TCGGACAGGTGAAGGTAACTCAGGTACGCAGTCG was 0.531; that for CTACCGAGGTGAACAAGGTCGTTGATTACTATTC was 6.42; that for CAAACTAGGGCAAGGTCAAAGTCGGTTTGTGCCA was 4.44.
In the case of CAAGACAGGTGAAAGGTAACTCAGTCTGGTACGC, the PBM binding z-score worked out at 0.87.
To CGAACTAGGTCAAGGACAGTGGATCTCCGCACGC belongs 1.22.
The value for CCTATCAGGCCAATCTGGGTCACTCAAGGCTTGA was 0.878.
The value for CCGACTGGGGCAAAGGTTATCATACTCAGTACGA was 1.46.
TGTATGAGGTTATAAGATCAGGGAACGTTGCAAA: the PBM binding z-score was 1.26.
Sequence CCTAGCAAGCCAGGGTCACTCAAGCATTTCGCTT displayed a PBM binding z-score of 2.8.
To CGTCCAAGGTCAGAGGAGGTCAGTGAAGACAGAT belongs 5.98.
To AGTCAAAGTTCACTAGGTAGCGTAAGATTCAGCT belongs 3.56.
To CCGACTGGGGCAGAAAGGTTACAATACCATCCGG belongs 1; to GGAACGAGGGTAAAGTTGATAGCATCTGTCGACG, 0.137; to CTACCAAGGAGAACAAGGTCGTTGATTACTATTC, 1.56.
In the case of CCTACTGGGGCATCAGGTCATTGATATCAACGTT, the PBM binding z-score turned out to be 1.85.
The value for TAATATAGGTAAAGGTGAAAGTCGAACGATATGA was 1; that for CATACAGGGTCAGCTAGGCCAGGGTAGGGACGGC was 3.64.
The value for TATACAGTGTCAAAGGCCAGAGTACGAATGTCGA was 0.815; that for CCTTACGGGTCAAGGTGATAGCACGGGTGGTACG was 2.92; that for AGATGTAGGTTACATCCGGGTCATTCAGGCTATG was 4.
The value for TCAAGTAGGTTAGTCGGGGCATTCAGCCAACATA was 2.43; that for CAAACTAGGTCACAGAGGTCAAAATCCGTGCGTA was 7.91; that for TAGCCTAGGTCAGATCGGGCCAGTATGCGCTATA was 0.446.
Sequence TCTATTATTTGATTAGGGCAACCGAAACAGCGGA gave a PBM binding z-score of 0.857.
On to CCTACAGGGCCATCAGGTCATTGATATCAACGTT, for which the PBM binding z-score amounted to 2.48.
For the sequence ACTAGCAGGCCAAGTTTGAGTCACTCAAACAAAG, the PBM binding z-score is -0.614.
Regarding CCGACTGGGGCCTAAGGTTACCATAAGCCAGCCC, the PBM binding z-score is -0.158.
